# Bioassay records: PubChem, several laboratories
# Sa ugtP lethal: growth inhibition of ugtP-null S. aureus, primary screen, RN4220 ugtP deletion, OD600; 16 h; growth inhibition, % (concentration not given with the values); hit rate 0.54% among 330,000; in the data active = growth inhibition above about 68%;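 note: plate controls were untreated wells for no effect and antibiotic for full effect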
# Sa RN4220 lethal: growth inhibition of S. aureus RN4220, primary screen, OD600. 16 h. inhibition, % (concentration not given with the values). hit rate 0.33% among 330,000; in the data active = inhibition above about 85%;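 note: plate controls were untreated cells for no effect and reference antibiotic for full effect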
# PriA SSB inh: inhibitors of Klebsiella pneumoniae PriA binding to SSB C-terminal tail, primary screen, biochemical, AlphaScreen. AID 1272365, 2023. inhibition, % at 33 µM. AlphaScreen SSBct-PriA binding, biotinylated peptide. PriA–SSB C-terminal tail interaction (Klebsiella pneumoniae). hit rate 0.6% among 430,000; in the data active = inhibition mostly above about 37%, no sharp cut-off; inactive = mostly below about 20%;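 note: plate controls were negative control peptide for no effect and reference peptide for full effect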
# Mtb hypoxia rep: PubChem AID 1159583; M. tuberculosis hypoxia-regulated fluorescent reporter, fluorescence; fluorescence inhibition, % (concentration not given with the values); hit rate 0.1% among 300,000; in the data active = fluorescence inhibition mostly above about 23%, no sharp cut-off; inactive = mostly below about 17%
# Numbers without * were called inactive; . = no result shown; + = active, no number; ! = a repeat was not active. Shown are actives, neighbours in structure and some others; about 1.1% of the full set was active somewhere.
SMILES,Sa ugtP lethal,Sa RN4220 lethal,PriA SSB inh,Mtb hypoxia rep
CC(CCC(=O)O)=NNc1ccc([N+](=O)[O-])cc1[N+](=O)[O-],-8.7,2.4,12.9,-1.5
O=[N+]([O-])c1ccc2c(c1Nc1ccc(Br)cc1)=NC1(CCCCC1)N=2,.,.,27.6,.
O=c1cc(-c2ccccc2)[nH]n1-c1nc2ccccc2s1,91.5*,80.5,12.6,.
COc1cc(OC)cc(C(=O)Nc2cccc(NC(=O)c3ccccc3)c2)c1,2.8,-1.6,-8.2,11.5
Cn1c(=O)[nH]c(=O)c2c1nc(NC(Cc1ccccc1)C(=O)O)n2CC(O)COc1ccccc1 (configuration not stated),.,.,-6.0,.
NCc1nc(-c2ccccn2)n[nH]1,.,.,115.5*,.
CS(=O)(=O)Nc1ccc(C2=NN(C(=O)c3cccs3)C(c3cccc([N+](=O)[O-])c3)C2)cc1 (configuration not stated),.,.,1.0,.
COc1ccc(Nc2nc(-c3cccs3)nc3ccccc23)cc1,95.4*,10.5,-39.6,-3.0
Cc1ccc2c(c1)-c1ncc(C(=O)c3cc(Br)ccc3O)cc1CO2,63.1,12.1,.,1.5
Cc1cc(Nc2ccc(NC(=O)Cc3c[nH]c4ccccc34)cc2)nc(N2CCCC2)n1,.,.,45.0*,.
CCOC(=O)CSc1ccc2nnc(-c3ccccn3)n2n1,.,.,90.0*,.
COCCn1c(SCC(=O)Nc2nnc(C)s2)nc2c(c1=O)S[C@@H](C)C2,.,.,-2.0,.
CSc1ncccc1C(=O)NCC1CCN(Cc2ccco2)CC1,.,.,-10.0,.
Cc1ccc2c(c1)c(C1=c3ccccc3=NC1=O)c(O)n2C,97.3*,97.6*,-6.5,24.0
Cc1ccccc1OCc1n(CC(=O)OC2CC(C)CCC2C(C)C)c2ccccc2[n+]1C (configuration not stated),100.8*,100.1*,15.3,.
CN(C)CCCN1C(=O)c2cccc3c(Br)ccc(c23)C1=O,11.4,-0.3,-2.9,67.1*
c1ccc2c3c([nH]c2c1)-c1[nH]ncc1CC3,-20.1,-3.3,6.2,-6.1
O=C(c1ncccn1)N1CCc2nc3ccc(Cl)cn3c(=O)c2C1,.,.,-8.0,.
CC(=NNC(=O)c1nnn(-c2nonc2N)c1CN(C)c1ccccc1)c1ccccn1,-4.1,13.1,90.3*,-1.8
O=C(NC1CCN(c2cc(C(F)(F)F)ncn2)CC1)c1ccc(F)cc1F,.,.,2.0,.
CCCN1CCCc2cc(CCNS(=O)(=O)c3cc(C)c(C)cc3OC)ccc21,.,.,60.0*,.
COc1nn(C)cc1C(=O)NCC#CCOc1ccc2c(c1)OCO2,.,.,-15.0,.
CS(=O)(=O)N1CCN(c2ccc([N+](=O)[O-])c(N3CCCC3)c2)CC1,.,.,57.3*,.
O=C(NC(=S)Nc1ccccc1N1CCCC1)c1ccccc1[N+](=O)[O-],78.6,16.9,57.4*,6.3
COc1coc(C(=O)Nc2nc(-c3ccccn3)cs2)cc1=O,.,.,87.4*,.
SMILES,Sa ugtP lethal,Sa RN4220 lethal,PriA SSB inh,Mtb hypoxia rep
CN1CCN(C(=S)c2cn(Cc3cccc(F)c3)c3ccccc23)CC1,5.2,4.9,25.0,12.1
C=CCn1c(O)c(C2=c3ccccc3=NC2=O)c2ccccc21,97.8*,96.9*,-17.8,17.2
CSCCC(C)(O)CNC(=O)C(=O)Nc1cccc(Cl)c1C (configuration not stated),.,.,-8.0,.
Cc1cc(C)cc(OCCNC(=O)COc2ccc(Cl)cc2Cl)c1,.,.,-8.0,.
CCCCCn1c(NS(=O)(=O)c2ccc(F)cc2)c(S(=O)(=O)c2ccc(C)cc2)c2nc3ccccc3nc21,.,.,47.3,.
COc1ccccc1C1CCN(C(=O)C2CCCCC2)CC1,2.6,7.1,41.1*,3.4
CC=C(C)C(=O)OC1c2c(ccc3ccc(=O)oc23)OC1C(C)(C)OC(=O)C(C)=CC (configuration not stated),96.7*,-4.2,.,17.9
Cn1cc(-c2cccc(C(F)(F)F)c2)cc(C#N)c1=O,11.0,4.8,53.1*,-4.7
Cc1ccnc2nc(C(=O)Nc3nc(-c4ccccn4)cs3)nn12,-11.6,1.6,71.8*,-17.8
O=C1Nc2ccccc2Oc2cc([N+](=O)[O-])cc(Oc3ccccc3)c21,86.4,93.5*,-1.6,3.9
CCn1cc(C(=O)O)c(=O)c2cc(F)c(N3CCN(C(=S)NC(=O)c4ccccc4C)CC3)cc21,99.7*,99.9*,1.6,20.9
CCc1ccc(OC)c(S(=O)(=O)NCCN2CCN(c3ccccc3F)CC2)c1,.,.,-8.0,.
O=S(=O)(Nc1cccnc1Cl)c1ccc(-c2ccccc2)cc1,81.4,89.2*,-19.5,0.9
O=C(Nc1ccccc1Cl)c1ccccc1Oc1ccc(C(F)(F)F)cc1[N+](=O)[O-],30.9,-1.4,46.6*,.
CCOc1ccc(/C=C2\SC(=S)N(C)C2=O)cc1OC,-4.8,3.1,-3.4,4.3
O=c1c2ccccc2c2ccccc2c(=O)n1Cc1ccccc1,.,.,-20.0,.
Cc1ccc(N(C(=O)Nc2ccccc2)C2=NCC(C)S2)cc1 (configuration not stated),87.7*,4.9,1.1,-1.7
CN(C)S(=O)(=O)c1ccc(C(=O)N2CCN(c3ccc4nncn4n3)CC2)cc1,.,.,-5.0,.
COc1cc2nc(SCC(=O)Nc3cccc(C(F)(F)F)c3)n3nc(-c4ccccc4)nc3c2cc1OC,.,.,1.0,.
O=C(CSc1ccc2nnc(-c3ccccn3)n2n1)NCc1ccco1,3.1,4.7,82.2*,0.2
O=C(Oc1cccc2cccnc12)c1ccco1,4.7,0.5,6.2,14.9
Cc1ccc(/C=C2/C(=O)NC(=N)N2C)s1,.,.,0.0,.
Cc1ccc(S(=O)(=O)N=C2C(=O)c3ccccc3C([O-])=C2n2cc[n+](CCC(C)C)c2)cc1,.,.,-10.1,.
O=C(NN=Cc1ccco1)c1ccccn1,-2.9,2.3,59.6*,1.9
Cc1ccc(-n2c(C)cc(C(=O)NS(=O)(=O)c3ccc(C)cc3)c2C)cc1,98.2*,2.5,6.1,17.4
SMILES,Sa ugtP lethal,Sa RN4220 lethal,PriA SSB inh,Mtb hypoxia rep
Cc1oc(-c2cccs2)nc1CSCC(=O)N1CCC2(CC1)OCCO2,6.9,3.7,-2.5,+
COc1ccc([N+](=O)[O-])cc1NC(=S)NC(C)=O,4.3,3.1,-2.4,7.3
C=CCN=c1scc(-c2ccccc2)n1N=Cc1ccccn1,10.2,13.2,45.8*,18.1
COc1ccc(N=C2S/C(=C\c3ccc(OCC(=O)O)cc3)C(=O)N2CCc2c[nH]c3ccccc23)cc1,21.1,24.1,50.6*,-3.5
Cc1ccc(O)c(C(=O)CC(=O)c2ccc(C(C)(C)C)cc2)c1,99.8*,99.2*,9.7,-2.0
CC(=O)c1cccc(NC(=O)CSc2ccc(-c3ccccn3)nn2)c1,5.8,-0.7,47.9*!,9.8
COc1ccc(N2CCN(c3oc(COc4ccccc4)nc3C#N)CC2)cc1,0.2,9.5,-19.9,13.6
Cc1ccc(C2c3c(C)nn(-c4ccc([N+](=O)[O-])cc4)c3N=C3C(=O)Nc4ccccc4N32)cc1 (configuration not stated),3.2,2.0,.,40.1*
